# Laboratory results published in the supplement of paper PMC12340641.
# Structures can show the parent of a compound that is named as a salt.
# System: HEK293FT dCK*-IKZF1
# Test: relative growth recovery (pomalidomide 10 uM = 100%, DMSO = 0%); higher = more growth rescue (IKZF1 fusion degradation)
# Conditions: compound concentration: 5 uM; AraC concentration: 0.3 uM; overnight pretreatment + 4 days AraC
# In short: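 HEK293FT cells stably expressing a dCK*-IKZF1 fusion (300/well, 384-well) received 5 μM compound 2 h after seeding. After overnight at 37 °C they received a nucleoside suicide substrate at 0.3 μM plus medium for 4 days. On day 5, Hoechst 33342-stained nuclei were counted by whole-well imaging. Growth recovery was normalised per plate to a reference degrader (100%) and vehicle (0%); values are means of duplicates run on different days.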
row,Compound,relative growth recovery [%]
1,O=C(N/N=C/c1ccccc1O)c1ccccc1O,-2.29
2,O=[N+]([O-])c1ccc2nc(COCc3nc4ccc([N+](=O)[O-])cc4[nH]3)[nH]c2c1,4.2
3,C[C@H](NCc1ccc(OCc2ccccc2F)cc1)C(N)=O [priralfinamide],-2.81
4,COc1cc([C@@H]2c3cc4c(cc3[C@@H](O[C@@H]3O[C@@H]5COC(c6cccs6)O[C@H]5[C@H](O)[C@H]3O)[C@H]3COC(=O)C23)OCO4)cc(OC)c1O (stereo partly specified) [Teniposide],-12.5
5,NC(=O)Nc1sc(-c2ccc(F)cc2)cc1C(N)=O,-9.27
6,CCc1c2c(nc3ccc(OC(=O)N4CCC(N5CCCCC5)CC4)cc13)-c1cc3c(c(=O)n1C2)COC(=O)[C@]3(O)CC [irinotecan],-13.9
7,CN(C)CCCN1c2ccccc2Sc2ccc(C(F)(F)F)cc21,1.67
8,Clc1ccc(COC(Cn2ccnc2)c2ccc(Cl)cc2Cl)c(Cl)c1 (stereo unspecified) [Miconazole],3.22
9,CC(=O)Nc1ncc([N+](=O)[O-])s1,-3.04
10,Nc1ncn([C@@H]2O[C@H](CO)[C@@H](O)[C@H]2O)c(=O)n1,-5.21
11,Clc1ccc(CSC(Cn2ccnc2)c2ccc(Cl)cc2Cl)cc1 (stereo unspecified) [Sulconazole Nitrate],-2.21
12,CN(C)CCN1C(=O)c2cccc3cc(N)cc(c23)C1=O [Amonafide],-11.7
13,C=C1/C(=C\C=C2/CCC[C@]3(C)[C@@H]([C@H](C)CCCC(C)(C)O)CC[C@@H]23)C[C@@H](O)C[C@@H]1O [Calcitriol],-0.98
14,C=C1/C(=C\C=C2/CCC[C@]3(C)[C@@H]([C@H](C)CCCC(C)(C)O)CC[C@@H]23)C[C@@H](O)C[C@@H]1O [Calcitriol (Rocaltrol)],4.81
15,c1ccc(C(NCCNC(c2ccccc2)c2ccccc2)c2ccccc2)cc1,3.32
16,CCS(=O)(=O)N(C)[C@@H]1c2cc(C#N)ccc2OC(C)(C)[C@H]1O.CCS(=O)(=O)N(C)[C@H]1c2cc(C#N)ccc2OC(C)(C)[C@@H]1O (racemic) [chromanol-(+/-)],0.645
17,O=C1c2ccccc2-c2n[nH]c3cccc1c23 [pyrazolanthrone],-5.03
18,CCCCCCCCCCCC1=C(O)C(=O)C=C(O)C1=O [embelin],-3.97
19,O=c1n(CC2CO2)c(=O)n(CC2CO2)c(=O)n1CC1CO1 (stereo unspecified) [Triglycidyl isocyanurate],-10.8
20,Cc1cc(C)c(C2=NOC3C4CCC(C4)C23)c(C)c1 (stereo unspecified),-0.34
21,O=C1Nc2ccc(I)cc2/C1=C/c1cc(Br)c(O)c(Br)c1,-2.06
22,COc1cccc2c1C(=O)c1c(O)c3c(c(O)c1C2=O)C[C@@](O)(C(=O)CO)C[C@@H]3O[C@H]1C[C@H](N)[C@@H](O)[C@H](C)O1 [Epirubicin Hydrochloride],-13.7
23,CN1CCN(CCCN2c3ccccc3Sc3ccc(Cl)cc32)CC1,1.47
24,Cc1cc(Nc2ncc(Cl)c(Nc3ccccc3S(=O)(=O)C(C)C)n2)c(OC(C)C)cc1C1CCN(CC(=O)NCCOCCOCCOCCOCCOCCNc2cccc3c2C(=O)N(C2CCC(=O)NC2=O)C3=O)CC1 (stereo unspecified),64.6
25,O=c1c(O)c(-c2cc(O)c(O)c(O)c2)oc2cc(O)cc(O)c12 [Myricetin (Cannabiscetin)],-0.905
26,CC(=O)Oc1ccccc1C(=O)Nc1ncc([N+](=O)[O-])s1,0.37
